# Source: PubChem BioAssay (University of Kansas High Throughput Screening Laboratory)
# Hits are enriched below; roughly 3.5% of the tested compounds scored in any of these assays.
# mHTT-CaM PPI inh – mutant huntingtin-calmodulin interaction inhibitors – biochemical, AlphaScreen, primary screen | P42858 | AlphaScreen His-mHTT/GST-CaM binding, luminescence | inhibition, % at 15 µM | 3.6% of 190,000 active;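 note: 0% = both proteins with DMSO and 100% = one protein alone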
# Pf apPOL inh – Pf-apPOL inhibitors, biochemical, fluorescence; Plasmodium falciparum apicoplast DNA polymerase (apPOL); Recombinant Pf-apPOL, molecular beacon fluorescence, 1.5 h; inhibition, % at 10 µM; 0.25% of 210,000 active; AID 1794808, 2022
# Starred values were filed as active, the others as inactive; · = not tested or not shown; ! = not active in a repeat. Cut-off read from the data, not from the text of the source: active = inhibition above about 50%; inactive = the rest.
SMILES,mHTT-CaM PPI inh,Pf apPOL inh
Cc1nc(C(=O)NC(C)(C)C)nn1-c1ccccc1,0,-2
Fc1ccc(N=Cc2ccccc2)cc1,·,9
COc1ccc(C(=O)Nc2nc3ccc(C)cc3s2)cc1OC,51*!,2
OC[C@@H]1[C@@H](c2ccc(F)cc2)C(c2ccc(F)cc2)=NN1c1ccccc1,89*,-6
Cc1noc(C)c1CC(=O)N1CC(c2nc(-c3cccs3)no2)C1,-13,-6
CC(C)(C)n1nc2c(c1NC(=O)COc1ccc(Cl)cc1)CSC2,57*,6
O=C(NCCc1ccccn1)C1CCc2nc(N3CCCCC3)ncc2C1 (stereo not given),5,-7
COCC(=O)C(C=Nc1ccc(Cl)cc1Cl)C(=O)OC (stereo not given),·,8
O=C1C(=Cc2cc3ccccc3o2)Oc2c1ccc(O)c2CN1CCCCC1,35,-19
CCC(=O)Nc1cccc(-c2noc(C3CCN(C(=O)c4cnccn4)CC3)n2)c1,3,0
Cc1ccc(Oc2nccnc2N2CCC(C(=O)NCCCN3CCOCC3)CC2)cc1,10,-3
COc1ccccc1CC(=O)Nc1ccc2c(c1)CCC(=O)N2C,-1,-5
COc1cc(OC)c(Nc2ncnc3sc(C)cc23)cc1Cl,-3,-2
COc1cccc(C(=O)Nc2ccc(-c3nc4ccccc4s3)cc2)c1,-7,1
CC(=O)NC(c1ccc(Cl)cc1)c1ccc2cccnc2c1O (stereo not given),100*,0
CCOc1ccc(NC(=O)N2CCCC2c2ccccc2Cl)cc1 (stereo not given),-1,0
O=C(NC(Nc1ccccc1)C(Cl)(Cl)Cl)c1ccc(F)cc1 (stereo not given),-9,-4
N#Cc1c(-c2ccccc2)cc(-c2ccco2)c(C#N)c1N,55*,9
Cc1ccc(-c2nc3ccccc3s2)cc1NC(=O)c1ccccc1,-7,-4
Cc1ccc(NC(=O)c2cc(S(=O)(=O)NCCc3ccccc3)ccc2F)cc1Cl,5,1
CC(C)(C)c1cc(C(c2ccccc2O)N2CCOCC2)cc(C(C)(C)C)c1O (stereo not given),52*,12
Cc1ccc(S(=O)(=O)N2CC(C)C(c3nc(-c4cccnc4)no3)C2)cc1 (stereo not given),1,-12
CN(C)c1ccc(/C=C/C=C/c2cc[n+](C)cc2)cc1,60*,-14
Cc1ccc(NC(=O)NC(C)(C)C)cc1,-3,-4
Cc1ccc2n1CCN(C(=O)Nc1ccc(F)c(Cl)c1)C2C(C)C (stereo not given),62*,-8
SMILES,mHTT-CaM PPI inh,Pf apPOL inh
O=[N+]([O-])c1ccc(Nc2ccc(F)cc2)cc1,·,-2
Oc1ccc(-c2[nH]ncc2-c2ccccc2)c(O)c1O,96*,-3
CC(C)(Oc1ccc(Cl)cc1)C(=O)N1CC(c2nc(-c3ccccn3)no2)C1,0,5
NC(=O)c1oc2ccccc2c1NC(=O)c1ccc(Br)cc1,10,8
CCS(=O)(=O)N1CCN(c2nc3ccccc3[nH]2)CC1,-9,-5
Cc1ccc(NC(=O)CN2CCC3(CC2)N=C(c2ccccc2)C(=O)N3)c(C)c1,56*,-4
CC(=O)N(C)c1ccc(N=Cc2cc3c(cc2[N+](=O)[O-])OCO3)cc1,31,13
COc1ccc(Br)cc1/C=C1\C(=O)NN(c2ccc(C)c(Cl)c2)C1=O,24,0
CCOc1cc2c(c([N+](=O)[O-])c1)NC(C(C)C)C1CC=CC21 (stereo not given),73*,1
COc1ccc(C2CC(=O)Nc3n[nH]c(C)c32)cc1Br (stereo not given),6,-4
Oc1ccccc1N=Cc1c(Cl)cccc1Cl,12,-5
c1coc(C2Oc3ccccc3C3CC(c4cccs4)=NN32)c1 (stereo not given),92*,-9
CC(NC(=O)C1CC1(C)C)c1ccccc1 (stereo not given),0,-6
CCCCC[C@@H](C)N1C[C@H](COCc2ccccc2)Oc2cc(N3CC[C@@H](N(C)C)C3)ccc2S1(=O)=O,-4,-11
COc1nccc(N2CCC(CC(=O)NCc3ccccc3Cl)CC2)n1,-5,-2
COc1ccccc1NS(=O)(=O)c1ccc(I)cc1,-13,3
O=C(c1nccc2ccccc12)N1CCc2nc3cc(-c4ccccc4)[nH]n3c(=O)c2C1,56*,0
Cc1ccc(C(C)(c2ccc(N)cc2)c2ccc(N)cc2)cc1,68*,-12
O=C(c1nn2c(c1Cl)NC(c1ccccc1)CC2C(F)(F)F)N1CCCCCC1 (stereo not given),50,-2
Cc1ccc(C)c(NC(=O)C2C(C=C(Cl)Cl)C2(C)C)c1 (stereo not given),-15,-8
COc1ccc(CNC(=O)c2ccc3[nH]c4c(c3c2)CN(C(C)=O)CC4)c(OC)c1,51*,-3
Cc1ccc(S(=O)(=O)NCCC2CCN(C(=O)c3ccccc3)CC2)c(C)c1,53*,-1
N#CCOc1nc(-c2ccccc2)cc(-c2ccco2)c1C#N,·,0
CC1(C)OC2OC(C(=O)Oc3ccc4ccccc4c3)C3OC(C)(C)OC3C2O1 (stereo not given),5,-4
O=C(Nc1cc(Cl)ccc1O)c1cccc(S(=O)(=O)N2CCCC2)c1,51*,-5
SMILES,mHTT-CaM PPI inh,Pf apPOL inh
O=C(C=CNCc1ccccc1)c1ccc(Br)cc1,-12,-3
Cc1cc(C(=O)N(CCN(C)C)c2nc3c(Cl)cccc3s2)no1,-16,1
O=[N+]([O-])c1ccccc1S(=O)(=O)Nc1ccc(N2CCOCC2)cc1,-5,-3
CCc1ccc(NC(=O)CSc2nc3c(c(=O)n2-c2ccc(Cl)cc2)SCC3)cc1,19,99*
Cc1csc(NC(=O)c2ccc(N3CCCC3)nn2)n1,72*,-4
CC1(C)CC(CCNC(=O)c2ccccc2C(=O)O)(Cc2ccccc2)CCO1 (stereo not given),-6,-10
O=C1C=CC(=O)C(c2cccc(C(F)(F)F)c2)=C1,74*,-2
O=C(CCCOc1ccccc1)N1CCN(c2ccccc2F)CC1,3,-5
CCCCN(CC)C(=O)CSc1nc2n[nH]c(C)c2c(=N)n1-c1cccc(C)c1,39,-6
CC(=O)Nc1cccc2c(C(=O)NCCC(C)C)ccnc12,-2,3
COc1cc(O)c(C(CCN2CCCC2)c2ccc3c(c2)OCO3)c(OC)c1 (stereo not given),31,-2
CC(=NOC(=O)c1ccccc1)c1sc2nc(C(F)(F)F)nn2c1C,·,-3
Cc1onc(-c2ccccc2)c1C(=O)Nc1ccc([N+](=O)[O-])cc1Br,4,-9
Cn1nc(C(=O)NCc2ccccc2)c2c1CCN(C(=O)C1CCCCC1)C2,85*,-9
COC(=O)c1ccc(C(=O)OC)c(NC(=O)CN2CCOCC2)c1,-15,4
O=[N+]([O-])c1ccc(Sc2cccc3cccnc23)c2ncccc12,4,-8
CC(C)c1nc2ccccc2n1Cc1ccccc1,-4,-5
